Screening results from PubChem BioAssay.
A selection: hits, their analogues and other compounds. The true share with any hit is near 19%.
DT40 TDP1 no CPT = qHTS for Inhibitors of human tyrosyl-DNA phosphodiesterase 1 (TDP1): qHTS in cells in absence of CPT. DT40 Tdp1-/- hTDP1 cells, no CPT, ATP luminescence, 48 h. Potency, µM (doses to about 46.2 µM), inactives show at the highest dose activity change, negative = growth inhibition, usual class: inhibitors. 420,000 compounds, 15% hits; note: potency is the fitted concentration of half-maximal effect; nearly all actives have a fitted effect of over 55% in size
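Camptothecin absent (DMSO only). Human TDP1-complemented DT40 knockout cells, 400 cells/well, 37 °C for minimum 48 hr; ATP measured via CellTiter-Glo, 30 min dark incubation, luminescence.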
DT40 TDP1 CPT = DT40-hTDP1 cell growth loss with CPT. chicken DT40 Tdp1-/-;hTDP1 cells + 20 nM CPT, ATP luminescence, 48 h. Potency, µM (titrated, usually from 46.2 µM), for inactives: at the top dose activity change, negative = growth inhibition, usual class: inhibitors. 420,000 compounds, 12% hits. AID 686979; note: potency is the fitted concentration of half-maximal effect; nearly all actives have a fitted effect of over 55% in size
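Cell growth measured by CellTiter-Glo luminescence after a minimum 48 h, 37 C compound exposure with 20 nM CPT in Tdp1-knockout DT40 cells stably expressing hTDP1, seeded 400/well; qHTS titration format.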
IL-1B inflam inh = inhibitors of inflammasome signaling (IL-1 beta secretion); 360,000 compounds, 4.7% hits; activity change, % at 57.5 µM; THP-1 LPS/ATP IL-1B secretion, AlphaLISA, 16 h; stronger effect = lower value; in the data active = activity change below about -50%; inconclusive = mostly about -30% to -49%
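Secreted IL-1B measured by AlphaLISA bead assay after 16 h compound exposure of THP-1 cells; compounds (final up to 57.5 uM) added 1 h before LPS (250 ng/mL) and ATP (1.25 mM) stimulation; lower signal means less secretion.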
HT1080 IDH1KD tx = HT-1080 IDH1 knockdown cell toxicity (counter line); HT-1080 IDH1 knockdown viability, ATP luminescence, 48 h; Potency, µM (series often up to 46.1 µM), inactives show at the highest dose activity, negative = toxicity, actives largely listed as cytotoxic; 360,000 compounds, 2% hits; AID 686971;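 note: potency is the fitted concentration of half-maximal effect; 0% = DMSO wells and -100% = cell-free medium wells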
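Knockdown cells (IDH1KD HT-1080) received compounds 2 h after plating at 750 cells/well and were kept 48 h at 37 °C in 5% FBS RPMI. A CellTiter-Glo luminescence read gave % activity for curve fitting.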
HT1080-NT tox = kills 2HG-producing HT-1080-NT fibrosarcoma cells | HT-1080-NT fibrosarcoma viability, CellTiter-Glo ATP luminescence, 48 h | Potency, µM (doses to about 46.1 µM), for the others: top-dose activity, negative = less viability, hits mostly cytotoxic | 360,000 compounds, 1.6% hits | AID 686970;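 note: NT is the 2HG producing partner of a matched IDH1 knockdown line; potency is the fitted concentration of half-maximal effect; 0% = DMSO-treated cells and -100% = media-only wells without cells; nearly all actives have a fitted effect of over 55% in size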
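Compounds were tested in concentration-response format on HT-1080-NT cells for 48 hours at 37 degrees C. Cell viability came from CellTiter-Glo luminescence; curves were classified by r2, response magnitude and activity.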
* hit, by the source's call; ? = inconclusive; . = no result shown. Unless noted, calls come from the whole dose curve; as a rule, active = well fitted curve in the direction sought with a large enough effect; inconclusive = small, poorly fitted or top-dose-only effect, or another doubt; inactive = no such curve, though single readings can be large; an effect the other way counts as inactive or inconclusive. Unless noted, % is set by controls: 0 for no effect and ±100 for the full control effect.

SMILES	DT40 TDP1 no CPT	DT40 TDP1 CPT	IL-1B inflam inh	HT1080 IDH1KD tx	HT1080-NT tox
O=C(Nc1cccc(F)c1)C1CCN(c2nc3ccccc3nc2C(F)(F)F)CC1	16µM*	18µM*	.	.	.
COc1ccc(OC)c(CCNC(=O)c2ccc(CS(=O)Cc3ccc(Cl)cc3)o2)c1 (stereo unspecified)	?	23µM*	?	-6%	-14%
COc1ccc(NC(=O)Nc2ccc(O)c3ccccc23)cc1	13µM*	5.8µM*	0	-10%	-26%
CSc1sc(-c2ccnc(SCCS(C)(=O)=O)n2)c(-c2ccccc2)c1C#N	18µM*	?	66	-10%	-15%
OC[C@H]1O[C@@H](c2nc(-c3cccc4ccccc34)no2)[C@H](O)[C@@H]1O	15µM*	?	-68*	-16%	?
COc1ccc(N2C(=O)CC(N3CCC(c4nc5ccccc5[nH]4)CC3)C2=O)cc1 (stereo unspecified)	?	?	13	2%	5%
CCc1ccc(OCC(=O)N(Cc2ccco2)Cc2ccco2)cc1	21µM*	?	.	.	.
CCN(CC)c1ccc(-n2nc3cc(C)c(NC(=O)c4ccccc4F)cc3n2)cc1	?	-2%	.	.	.
CSCCC(NC(=O)c1ccc(C)o1)C(=O)O (stereo unspecified)	5%	4%	16	22%	25%
CCc1ccc(NC(=O)CSc2c(C)cnc3c2c(=O)n(C)c(=O)n3C)cc1	23µM*	23µM*	.	.	.
O=C(C1CCN(c2ncnc3c2nc2n3CCCCC2)CC1)N1CCN(c2ccccc2)CC1	21µM*	?	.	.	.
CCCOc1ccc(C(=O)Nc2ccc(S(=O)(=O)NC3=NCCCCC3)cc2)cc1	21µM*	13µM*	-6	-24%	-17%
CN1OC[C@@H]2CN(C(=S)NCCc3ccccc3)[C@H](c3ccccc3Br)C[C@@H]21	16µM*	?	-25	?	-17%
CCOc1ccccc1N1CC(c2nc3ccccc3n2CCOc2ccc(OC)cc2)CC1=O (stereo unspecified)	18µM*	?	.	.	.
COC(=O)c1c(NC(=O)c2ccccc2N(C)S(=O)(=O)c2ccccc2)sc2c1CCCC2	15µM*	16µM*	20	?	?
NC(=S)NN=CCn1cc([N+](=O)[O-])c(=O)[nH]c1=O	-23%	-3%	18	-9%	-13%
O=C(C1CCCN(Cc2ccccc2[N+](=O)[O-])C1)N1CCCCC1 (stereo unspecified)	-29%	-29%	26	0%	14%
O=C1C=CN2CCCCC2CC1 (stereo unspecified)	16µM*	10µM*	66	0%	2%
O=c1oc2ccccc2cc1-c1csc(Nc2nc3c(F)cccc3s2)n1	16µM*	15µM*	16	?	-10%
CCN(Cc1nc2ccccc2c(=O)[nH]1)C(=O)COc1ccccc1Cc1ccccc1	4.1µM*	4.6µM*	-67*	?	?
CCOC(=O)CCn1c(=O)c2c(nc(Br)n2Cc2ccccc2)n(C)c1=O	-51%	-15%	12	-1%	-3%
COc1cc(C(=O)OCCc2c(C)nc3nc[nH]n3c2=O)cc(OC)c1OC	1%	10%	0	8%	11%
CCN1CCN(C(=O)NC2CC(=O)N(c3ccc(OC)cc3)C2)CC1 (stereo unspecified)	16%	15%	-69*	19%	?
CCN(CC)C(=O)CSc1nnc2[nH]c(=O)cc(C)n12	20%	15%	.	.	.
O=S(=O)(CCN1CCN(c2ccccn2)CC1)c1ccc(F)cc1	-4%	-2%	1	7%	6%
SMILES	DT40 TDP1 no CPT	DT40 TDP1 CPT	IL-1B inflam inh	HT1080 IDH1KD tx	HT1080-NT tox
CC(=O)N=c1sccn1CC(O)c1ccc(Br)cc1 (stereo unspecified)	-13%	4%	9	-11%	-6%
CCOc1ccccc1-c1cncc(NC)n1	-26%	?	-13	12%	19%
O=[N+]([O-])c1cc(C(F)(F)F)cc([N+](=O)[O-])c1NCCN1CCNCC1	21µM*	21µM*	11	-6%	-2%
C=C1c2nc3ccccc3n2C=C(c2ccc(C)cc2)N1c1ccccc1	13µM*	8.2µM*	11	18µM*	21µM*
CCN(CC)/C(Sc1ccccc1)=C(/C(Cl)=C(Cl)Cl)[N+](=O)[O-]	?	21µM*	-7	0%	10%
CC(C)c1nnc(NC(=O)c2nc(S(=O)(=O)Cc3ccc(F)cc3)ncc2Cl)s1	4.1µM*	4.6µM*	-105*	23µM*	26µM*
COc1ccc(/C=C(/NC(=O)c2ccc(C)cc2)C(=O)N2CCCC2)cc1OC	-3%	5%	27	-2%	14%
CCOc1ccc(S(=O)(=O)NCCC(=O)N2CC(C)OC(C)C2)cc1 (stereo unspecified)	-13%	-1%	0	4%	-3%
CCOc1ccc(NC(=O)Cc2ccc(S(=O)(=O)N3CCCCC3)cc2)cc1OCC	?	?	9	-7%	-1%
N#C/C(=C\c1ccccc1)C(=O)NC1CC1	5%	-16%	41	0%	0%
COc1ccc(C(=O)Nc2cccc(-c3ccc4nncn4n3)c2)cc1OC	-30%	?	50	6%	5%
S=c1[nH]ncn1/N=C/c1ccco1	-5%	0%	-6	3%	-2%
CCN1CCN(C(=S)NC(=O)c2cccc(Br)c2)CC1	?	?	12	-22%	10%
Cc1ccc(CN2CCNC(=O)C2CC(=O)NCc2cc(C)n(C)n2)cc1 (stereo unspecified)	-10%	-3%	9	-4%	3%
COc1ccc(-c2cnc(C)o2)cc1S(=O)(=O)Nc1ccc(NC(C)=O)cc1	-6%	-3%	.	.	.
Cc1cc2c(cc1C)N(C(=O)CCl)CCN2C(=O)CCl	0.58µM*	0.46µM*	-100*	?	?
